Source: the supplement of paper PMC9897528

These compounds were tested on Scedosporium aurantiacum CBS 136046 (assay: growth inhibition relative to DMSO control (OD600); higher = more antifungal activity, active = 80 or more; extreme values may be limits of the assay). Details: 5 µM; 72 h; 37 °C.
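Further: conidia screened in RPMI 1640 medium under 5% CO2, growth read by spectrophotometer, medium with 0.5% DMSO serving as the untreated reference.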

Growth inhibition, inactive:
O=C(N[C@H](CCS)C(=O)N[C@H](Cc1ccccc1)C(=O)O)c1cc2ccccc2[nH]1 23.5%
CN(C)[C@@H]1C(=O)C(C(N)=O)=C(O)[C@@]2(O)C(=O)C3=C(O)c4c(O)c(NC(=O)CN5CCCC5)cc(F)c4C[C@H]3C[C@@H]12 0%
CN1CCN(Cc2ccc(-c3cnc4[nH]cc(-c5ccc6[nH]ccc6c5)c4c3)cc2)CC1 54.5%
CCC(C)n1ncn(-c2ccc(N3CCN(c4ccc(OCC5COC(Cn6cncn6)(c6ccc(Cl)cc6Cl)O5)cc4)CC3)cc2)c1=O (stereo not drawn) 57.2%
c1cc(CN2CCCNCCNCCCNCC2)ccc1CN1CCCNCCNCCCNCC1 6.54%
O=C(NCc1ncc(C(F)(F)F)cc1Cl)c1c(Cl)cccc1Cl 0%
CC1(C)Cc2c(C#N)c(SCCc3ccccc3)nc(N3CCOCC3)c2CO1 27.9%
CCOC(=O)Nc1cc(NC(C)CC(C)CN(CC)CC)c2nc(-c3ccccc3)c(-c3ccccc3)nc2n1 (stereo not drawn) 36.4%
Fc1ccc2c(/C=C/c3cccnc3)c[nH]c2c1 5.3%
Cc1cc(NS(=O)(=O)c2ccc(-c3ccc(F)cc3F)cc2)no1 11.5%
O=C(CCc1ccc2c(c1)OCO2)NCc1ccc(-c2ccccc2F)cc1 28.3%
c1ccc(-c2nnc3c4ccccc4c(N4CCNCC4)nn23)cc1 23.6%
O=C(NO)C1(CS(=O)(=O)c2ccc(Oc3ccc(Cl)cc3)cc2)CCOCC1 7.63%
O=c1[nH]cnc2c1ncn2[C@H]1CC[C@@H](CO)O1 10.6%
O=C(c1nc2c(C(F)(F)F)cc(C3CC3)cn2c1Cl)N1CCN([C@H]2CC[C@H](O)CC2)C(=O)C1 4.91%
COc1cc(NC(=O)CN2C(=O)NC(c3ccccc3)(c3ccccc3)C2=O)cc(OC)c1 0%
CC(C)C(=O)N[C@H]1[C@H]([C@H](O)[C@H](O)CO)OC(C(=O)O)=C[C@@H]1N=[N+]=[N-] 9.45%
CC(=O)N[C@H](C)C(=O)N[C@H](Cc1ccccc1)C(=O)O 10.8%
O=C(NCc1ccc2c3c(cccc13)C(=O)N2)c1cccs1 17%
O=C(/C=C/n1cnc(-c2cc(C(F)(F)F)cc(C(F)(F)F)c2)n1)NNc1cnccn1 26.3%
Cc1cc(C2CCCCC2)n(O)c(=O)c1 18.5%
CC(C)(C)c1ccc(C(Cn2cccc(C(F)(F)F)c2=O)NC2Cc3ccccc3C2)cc1 (stereo not drawn) 28.9%
CC(=O)O[C@H]1C[C@@]2(C)[C@@H](C[C@@H](O)[C@H]3[C@@]4(C)CC[C@@H](O)[C@@H](C)[C@@H]4CC[C@@]32C)/C1=C(\CCC=C(C)C)C(=O)O 19.6%
CCN(CC)CCn1c(=N)n(CC(O)COc2ccc(Cl)cc2Cl)c2ccccc21 (stereo not drawn) 10.2%
Clc1cc2nc(C3CCNCC3)n(Cc3ccc(CNCCc4c[nH]cn4)cc3)c2cc1Cl 16.1%
CNC(=O)C1O[C@@H](n2cnc3c(NCc4cccc(I)c4)nc(Cl)nc32)[C@H](O)[C@@H]1O (stereo partly drawn) 3.52%
Cn1cc(NC(=O)c2cc(NC(=O)c3ccc(/C=C/c4cnc5ccccc5c4)cc3)cn2C)cc1C(=O)NCCN1CCOCC1 0%
O=C(NC(=O)N1CCCc2ccccc21)c1ccc(Cl)cc1Cl 3.05%
Cc1ccc(NC(=O)c2ccc(CN3CCN(C)CC3)cc2)cc1Nc1nccc(-c2cccnc2)n1 17.6%
OB1OCc2c1ccc(Cl)c2F 0.00748%
CCCCOC(=O)Nc1cc2nc(C3CCCCC3)[nH]c2cc1N(CC)CC 39.7%
CC(C)(C)c1cc(CCC(=O)N2CCC2)cc(C(C)(C)C)c1O 11.9%
O=C(O)[C@H]1C2CCC(CC2)[C@@H]1Nc1nc(-c2c[nH]c3ncc(F)cc23)ncc1F 10.2%
NCc1ccc(S(N)(=O)=O)cc1 9.4%
O=C(Nc1nnc(-c2ccc(Cl)cc2)o1)c1ccc(F)cc1 48.5%
COc1ccc(OCc2ccc(COc3c(Cl)cccc3Cl)cc2)c(Cl)c1 21.7%
CC[C@H](CO)Nc1nc(NCc2ccccc2)c2ncn(C(C)C)c2n1 10%
C[C@@H](NC(=O)c1ccccc1-c1ccccc1)B(O)O 0.688%
